Test [1] in a line: qHTS assay to identify small molecule agonists of the NFkB signaling pathway (AID 1159509; active = well fitted curve in the direction sought with a large enough effect in the signal ratio in the repeat runs, not every such curve was filed as active; the % refers to the signal ratio). In outline: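 Beta-lactamase reporter assay run in quantitative high-throughput format on an NF-kB-responsive ME-180 line, with 5 hr compound treatment and a FRET-based blue/green fluorescence readout.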
Test [2] can be described thus: qHTS assay to identify small molecule agonists of the endoplasmic reticulum stress response signaling pathway (AID 1159516; active = well fitted activation curve with a large enough effect in the signal ratio in the repeat runs, not every such curve was filed as active; the % refers to the signal ratio). In a few lines:
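Fluorescence at 460 and 530 nm (405 nm excitation) reports beta-lactamase from an ER stress response element in HeLa cells treated 5 hr at 37 C.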
For orientation: qHTS replaces the single test concentration by a dilution series.

Test [3] is described as follows: qHTS assay to identify small molecule agonists of the endoplasmic reticulum stress response signaling pathway - cell viability counter screen (AID 1159517; calls by dose curve; also: nearly all actives have a fitted effect of over 50% in size; also: potency is read from the fitted curve at half-maximal effect). In outline:
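Cytotoxicity of test compounds toward ESRE-bla HeLa cells was assessed after 5 hr exposure. The luminescent CellTiter-Glo signal was measured 30 min after reagent addition.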

The target in test [4] is Nuclear receptor ROR-gamma (Homo sapiens) (UniProt P51449). The experiment in a line: qHTS assay to identify small molecule antagonists of the retinoid-related orphan receptor gamma (ROR-gamma) signaling pathway (AID 1159521; also: nearly all actives have a fitted effect of over 50% in size; also: potency is read from the fitted curve at half-maximal effect). In a few lines: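 Tet-on ROR-gamma CHO cells with ROR response element-luciferase reporter; compounds added 2 hr before 1 uM doxycycline induction, then 16 hr at 37 C. Antagonism scored as decreased ONE-Glo luminescence.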

Test [5] can be described thus: qHTS assay to identify small molecule agonists of the AP-1 signaling pathway - cell viability counter screen (AID 1159525; calls by dose curve; also: nearly all actives have a fitted effect of over 55% in size). In outline: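 Each titration point was normalised to DMSO and tetra n-octyl ammonium bromide controls. The read was Cell Titer Glo luminescence after 30 min at RT, following 5 h compound exposure of ME-180 AP-1-bla cells at 37 °C.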
A short description of test [6]: qHTS assay to identify small molecule agonists of the AP-1 signaling pathway (AID 1159526; calls by dose curve).
Test [7] concerns the target Retinoic acid receptor RXR-alpha (Homo sapiens) (UniProt P19793). Kind of test: qHTS assay to identify small molecule agonists of the RXR signaling pathway (AID 1159527; calls by dose curve; also: nearly all actives have a fitted effect of over 35% in size). In outline:
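GeneBLAzer RXR-alpha-UAS-bla HEK 293T cells in 2% charcoal-stripped FBS medium were exposed to compounds for 16 hr at 37 C in agonist mode. Beta-lactamase reporter read as 460/530 nm FRET ratio after 2 hr substrate loading.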

Test [8] is described as follows: qHTS assay to identify small molecule antagonists of the retinoid acid receptor (RAR) signaling pathway - cell viability counter screen (AID 1159551). Also: nearly all actives have a fitted effect of over 35% in size. Also: potency is read from the fitted curve at half-maximal effect. In outline:
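In this counter screen, the RARE-luciferase line C3RL4 was exposed for 6 h at 37 C and 5% CO2 to compounds with retinol at 1 uM final. Cellular ATP, read by luminescence, served as the viability measure.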

Test [9] can be described thus: qHTS assay to identify small molecule antagonists of the retinoic acid receptor (RAR) signaling pathway (AID 1159552; also: nearly all actives have a fitted effect of over 50% in size; also: potency is read from the fitted curve at half-maximal effect). In outline:
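Retinol signaling pathway inhibitors screened in C3RL4 RARE-luciferase reporter cells seeded overnight at 37 C, then compounds added with 1 uM (final) retinol as pathway substrate. After 6 hr at 37 C, luciferase luminescence read after 30 min at room temperature.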

Test [10] can be described thus: qHTS assay to identify small molecule agonists of the retinoic acid receptor (RAR) signaling pathway (AID 1159553). The note with it: C3RL4 RARE luciferase reporter, agonist, 6 h; activation: at 73.3 µM (top of the series). In a few lines: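 In this cell-based screen, 1,000 C3RL4 cells per well were cultured overnight, dosed with test chemicals in DMSO for 6 hr, and assessed for RARE luciferase luminescence.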

The nature of test [11]: qHTS assay to identify small molecule agonists of the estrogen related receptor (ERR) signaling pathway (AID 1224820). In outline:
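Following a 6 h settling period, 2,000 ERR cells per well receive DMSO-dissolved compounds by pin tool and incubate 18 h at 37 C; agonist activity is scored from One-Glo luminescence read 30 min post-addition.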

Test [12] can be described thus: qHTS assay to identify small molecule agonists of the estrogen related receptor signaling pathway with the pleiotropic PPARgamma coactivator (PGC) (AID 1224823). In outline:
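In this quantitative high-throughput screen, an 18 h, 37 C treatment of PGC/ERR cells with compounds in DMSO preceded a One-Glo luminescence read taken after 30 min at room temperature.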

The nature of test [13]: qHTS assay to identify small molecule antagonists of the vitamin D receptor (VDR) signaling pathway - cell viability counter screen (AID 743225). Also: nearly all actives have a fitted effect of over 50% in size. In a few lines:
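VDR-UAS-bla HEK 293T cells were plated and incubated 4 h at 37C, then dosed with compound plus 3 nM (final) 1-alpha,25-dihydroxyvitamin D3 for 16 h. After the 2 h beta-lactamase read, viability in the same wells was read as CellTiter-Glo luminescence after 30 min at room temperature.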

Test [14] in a line: qHTS assay to identify small molecule agonists of the RXR signaling pathway - cell viability counter screen (AID 1159529). Also: nearly all actives have a fitted effect of over 50% in size. Also: potency is read from the fitted curve at half-maximal effect. In a few lines:
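RXR-alpha-UAS-bla HEK 293T cells in medium with 2% charcoal-stripped FBS were pre-incubated 5 hr, then compound-treated 16 hr at 37 C. Viability was read by CellTiter-Glo luminescence in the same wells as the beta-lactamase assay, with tetraoctyl ammonium bromide as positive control.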

A short description of test [15]: qHTS assay to identify small molecule antagonists of the retinoid-related orphan receptor gamma (ROR-gamma) signaling pathway - cell viability counter screen (AID 1159520). Also: nearly all actives have a fitted effect of over 50% in size. Also: potency is read from the fitted curve at half-maximal effect. In a few lines:
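Tet-on ROR gamma CHO cells (1,000/well) were plated 4 hr, given compounds in DMSO for 2 hr at 37 C, then induced with 1 uM final doxycycline for 16 hr. Viability was read as ATP by CellTiter-Glo luminescence after 30 min.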

The nature of test [16]: qHTS assay to identify small molecule antagonists of the estrogen related receptor (ERR) signaling pathway - cell viability counter screen (AID 1224818). In a few lines:
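Viability of ERR cells, CellTiter-Fluor fluorescence; 17.5 h compound exposure at 37 C, DMSO vehicle; 30 min reagent incubation at 37 C/5% CO2.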

The nature of test [17]: qHTS assay to identify small molecule antagonists of the estrogen related receptor (ERR) signaling pathway (AID 1224819). In outline: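 Seed ERR cells 2,000/well; rest 6 h at 37 C/5% CO2; pin compounds in DMSO; incubate 18 h at 37 C; add One-Glo; wait 30 min at room temperature; measure luminescence.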
The test system of test [18] is estrogen-related receptor alpha (ERRalpha) with PGC-1alpha coactivator, human. Kind of test: qHTS assay to identify small molecule antagonists of the estrogen related receptor signaling pathway with the pleiotropic PPARgamma coactivator (PGC) (AID 1224821; calls by dose curve). In outline:
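Screening used NTP's PGC/ERR cells, dosed via pin tool with compound in DMSO alongside positive and negative controls. After 18 h at 37 C, One-Glo reagent sat 30 min at room temperature before luminescence detection.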

The structures appear in SMILES notation. Inconclusive results are not listed. Active and inactive are the calls of the source. Unless noted, calls follow the shape of the dose curve; as a rule, active = well fitted curve in the direction sought with a large enough effect in the repeat runs; inconclusive = weak or mixed curves; inactive = no such curve, though single readings can be large; an effect the other way counts as inactive or inconclusive.

Retinoic acid receptor RXR-alpha (Homo sapiens), sequence (P19793 whole entry, looked up): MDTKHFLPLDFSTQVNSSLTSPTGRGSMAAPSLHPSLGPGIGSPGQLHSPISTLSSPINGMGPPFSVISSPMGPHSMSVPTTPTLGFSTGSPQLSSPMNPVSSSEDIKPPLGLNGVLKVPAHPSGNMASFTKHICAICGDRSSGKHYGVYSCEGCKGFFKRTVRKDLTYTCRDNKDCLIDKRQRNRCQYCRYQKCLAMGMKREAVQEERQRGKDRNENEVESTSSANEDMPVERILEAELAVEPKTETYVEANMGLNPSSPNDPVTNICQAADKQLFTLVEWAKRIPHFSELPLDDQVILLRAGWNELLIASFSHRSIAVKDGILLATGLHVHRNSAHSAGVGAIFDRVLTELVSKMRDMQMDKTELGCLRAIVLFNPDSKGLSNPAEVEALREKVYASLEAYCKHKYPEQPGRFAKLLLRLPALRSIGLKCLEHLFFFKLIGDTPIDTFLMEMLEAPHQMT

Turning to `CN1C[C@H](C(=O)N[C@]2(C)O[C@@]3(O)[C@@H]4CCCN4C(=O)[C@H](Cc4ccccc4)N3C2=O)C[C@@H]2c3cccc4[nH]cc(c34)C[C@H]21`, the Potency result in [1], in [2], in [3], in test [4], in test [5] and in [6] was “inactive” in each case. For the same molecule, the Potency result in test [7], in test [8], in [9] and in test [10] was “inactive” in each case. Also, the outcome in test [11] and in test [12] was inactive.

With `C[C@@H](CN(C)C)CN1c2ccccc2Sc2ccccc21`, the Potency entry in test [1], in test [2], in [3], in [5] and in test [8] was “inactive” in each case. In addition, the Potency in test [4] was 26.6 µM (active).

On to `Cc1cc(C)cc(N)c1`, for which the Potency result in test [13], in [1], in test [3], in [4], in [6] and in test [7] was “inactive” in each case. For the same molecule, the Potency entry in [14] and in test [8] was “inactive” in each case.

As for `CC/C=C1/OC(=O)c2ccccc21`, the Potency entry in test [13], in test [1], in test [3], in test [15], in test [4] and in test [8] was “inactive” in each case. The Potency entry in test [9] was “inactive”.

Turning to `CCCCCCCC/C=C\CCCCCCCCO`, the Potency entry in test [13], in test [1], in test [3], in test [15], in [4] and in [5] was “inactive” throughout. The Potency entry in test [6], in test [7], in test [14], in test [8], in test [9] and in test [10] was “inactive” in each case.

Consider `Cc1ccco1`, for which the Potency result in test [1], in test [2], in test [15], in test [4], in [5] and in test [6] was “inactive” each time. Moreover, the Potency entry in test [14] and in test [8] was “inactive” each time.

In the case of `CC(=O)Nc1cc(S(=O)(=O)O)cc2cc(S(=O)(=O)O)c(N=Nc3ccccc3)c(O)c12`, the Potency result in test [1], in [2], in test [3], in [5], in [6] and in [14] was “inactive” each time. In addition, the Potency entry in test [9] was “inactive”. In addition, the Potency in test [8] is 24.3 µM (active).

In the case of `CC(C)c1nc(CN(C)C(=O)N[C@H](C(=O)N[C@@H](Cc2ccccc2)C[C@H](O)[C@H](Cc2ccccc2)NC(=O)OCc2cncs2)C(C)C)cs1`, the Potency entry in [1], in test [4], in [6], in test [8], in test [9] and in test [10] was “inactive” in each case. The Potency in test [3] is 15.1 µM (active); in test [14] it was 9.52 µM (active).

Take `O=C(OC(=O)c1ccccc1)c1ccccc1`: the Potency result in test [13], in test [1], in test [2], in test [15], in test [4] and in [5] was “inactive” throughout. The Potency entry in test [6], in test [7], in [14] and in [8] was “inactive” in each case.

As for `Oc1c(I)cc(I)c2cccnc12`, the Potency entry in test [1], in test [3], in test [8] and in test [9] was “inactive” throughout.

Regarding `CC[C@]1(O)C[C@H]2CN(CCc3c([nH]c4ccccc34)[C@@](C(=O)OC)(c3cc4c(cc3OC)N(C=O)[C@H]3[C@@](O)(C(=O)OC)[C@H](OC(C)=O)[C@]5(CC)C=CCN6CC[C@]43[C@@H]65)C2)C1`, the Potency entry in [13], in [1], in test [3], in test [5], in test [14] and in test [8] was “inactive” each time. The Potency in test [9] was 0.168 µM (active).

As for `CCCCC(CC)CN` (centres undefined), the Potency entry in test [1], in [2], in test [15], in [5], in [6] and in test [14] was “inactive” in each case. For the same molecule, the Potency result in test [8] and in [9] was “inactive” in each case.

With `CN(C)CCC=C1c2ccccc2C=Cc2ccccc21`, the Potency result in test [1], in test [2], in test [3], in test [4], in test [8] and in test [10] was “inactive” throughout. Besides, the call in test [16], in [17], in test [11], in [18] and in test [12] was inactive.

Consider `C[C@@H](O[C@H]1OCCN(Cc2n[nH]c(=O)[nH]2)[C@H]1c1ccc(F)cc1)c1cc(C(F)(F)F)cc(C(F)(F)F)c1`, for which the Potency entry in [1] and in [2] was “inactive” throughout. For the same molecule, the Potency is 26.6 µM (active) in test [15], 19 µM (active) in test [14] and 26.6 µM (active) in test [9].

For the origin of these results see PubChem BioAssay (Tox21).
